Experimental data published in PubChem BioAssay (NCATS).
“And” between values parts separate entries of the source, which are not always exact repeats. Equal entries are not always repeated. Results filed as inconclusive are left out. The source made the active and inactive calls. Unless noted, calls come from the whole dose curve; as a rule, active = well fitted curve in the direction sought with a large enough effect; inconclusive = small, poorly fitted or top-dose-only effect, or another doubt; inactive = no such curve, though single readings can be large; an effect the other way counts as inactive or inconclusive.

Columns and labels:
[1] = qHTS for Inhibitors of Plasmodium falciparum (DD2) proliferation (AID 504314);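 note: parasite DNA measured by SYBR Green fluorescence after red cell lysis; plate controls were DMSO vehicle for no effect and artemisinin wells for full effect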
In short: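 Normalization used 0.29 uM artemisinin as full inhibition and DMSO as baseline. Parasitized erythrocytes were exposed to compounds for 72 h (37C, 5% CO2), then lysed with saponin/Triton buffer containing SYBR Green I.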

[2] = qHTS for Inhibitors of Plasmodium falciparum (GB4) proliferation (AID 504315);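 note: 0% = DMSO vehicle and -100% = 0.29 µM artemisinin control; nearly all actives have a fitted effect of over 50% in size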
In short: (§1)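 Parasite growth measured as SYBR Green DNA fluorescence (ex 485, em 535 nm) after overnight lysis following 72 h culture at 37 °C, 0.3% parasitemia, 2.5% hematocrit. Values normalized against DMSO and 0.29 uM artemisinin controls, with plate-stack correction.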

[3] = qHTS for Inhibitors of Plasmodium falciparum (7G8) proliferation (AID 504316);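 note: series mostly up to about 6.7 µM; 0% = DMSO vehicle and -100% = 0.29 µM artemisinin full kill; nearly all actives have a fitted effect of over 65% in size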
In short: as §1

[4] = qHTS for Inhibitors of Plasmodium falciparum (HB3) proliferation (AID 504318);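 note: 0% = DMSO vehicle and -100% = artemisinin control; nearly all actives have a fitted effect of over 60% in size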
In short: as §1

[5] = qHTS for Inhibitors of Plasmodium falciparum (CP250) proliferation (AID 504320);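 note: plate controls were DMSO vehicle for no effect and 0.29 µM artemisinin control for full effect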
In short: as §1

[6] = biological target: Atrial natriuretic peptide receptor 1 (Homo sapiens) (UniProt P16066); test: Natriuretic polypeptide receptor (hNpr1) antagonism - Pilot CMLD screen (AID 1347052; calls by dose curve;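 note: HEK293 cells with hNpr1 stimulated by hNppA peptide at 0.1 nM; cGMP level read as GloSensor luciferase luminescence after agonist stimulation; series mostly up to about 9.2 µM; % is set by controls: 0 for no effect and ±100 for the full control effect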)
Atrial natriuretic peptide receptor 1 (Homo sapiens), sequence (P16066 whole entry, looked up): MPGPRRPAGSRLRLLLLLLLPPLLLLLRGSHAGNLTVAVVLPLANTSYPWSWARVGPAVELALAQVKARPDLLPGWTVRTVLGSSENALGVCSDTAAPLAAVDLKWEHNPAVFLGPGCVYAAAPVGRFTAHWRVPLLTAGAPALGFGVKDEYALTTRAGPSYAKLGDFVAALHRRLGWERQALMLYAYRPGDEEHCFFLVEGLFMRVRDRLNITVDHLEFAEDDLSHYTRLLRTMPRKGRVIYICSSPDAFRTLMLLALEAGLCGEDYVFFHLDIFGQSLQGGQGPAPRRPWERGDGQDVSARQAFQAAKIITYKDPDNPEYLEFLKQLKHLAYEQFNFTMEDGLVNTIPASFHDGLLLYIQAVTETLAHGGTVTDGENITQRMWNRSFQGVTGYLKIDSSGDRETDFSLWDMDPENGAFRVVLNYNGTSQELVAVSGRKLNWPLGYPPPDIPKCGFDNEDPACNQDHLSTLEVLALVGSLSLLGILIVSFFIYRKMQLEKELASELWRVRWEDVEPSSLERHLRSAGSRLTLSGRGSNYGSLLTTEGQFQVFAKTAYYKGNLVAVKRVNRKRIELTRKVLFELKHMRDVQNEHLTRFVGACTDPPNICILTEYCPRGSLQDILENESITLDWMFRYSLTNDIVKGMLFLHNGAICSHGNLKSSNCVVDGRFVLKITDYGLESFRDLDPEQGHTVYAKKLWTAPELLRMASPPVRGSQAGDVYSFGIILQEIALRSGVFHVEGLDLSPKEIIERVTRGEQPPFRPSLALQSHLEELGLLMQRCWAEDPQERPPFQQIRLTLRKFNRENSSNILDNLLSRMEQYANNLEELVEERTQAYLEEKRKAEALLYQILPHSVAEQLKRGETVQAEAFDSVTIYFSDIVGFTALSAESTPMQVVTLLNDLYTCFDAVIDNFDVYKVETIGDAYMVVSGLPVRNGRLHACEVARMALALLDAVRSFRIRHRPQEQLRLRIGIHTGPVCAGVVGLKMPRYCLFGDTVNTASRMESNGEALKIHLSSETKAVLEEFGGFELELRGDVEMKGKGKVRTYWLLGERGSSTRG

O=C1[C@H]2[C@@H]3[C@@H](O)[C@H](O)CC(=NOCc4ccccc4)[C@@H]3CC[C@H]2C(=O)N1C1CCCCC1
inactive: Potency [1] | Potency [2] | Potency [3] | Potency [4] | Potency [5] | Potency [6]

C=CCOC(=O)N[C@@H](CCc1ccccc1)C(C(C)=O)C(C)=O
inactive: Potency [1] | Potency [2] | Potency [3] | Potency [4] | Potency [5] | Potency [6]

C[C@H]1C[C@@H](C)O[C@@]2(C1)C(=O)Nc1ccccc12
inactive: Potency [1] | Potency [2] | Potency [3] | Potency [4] | Potency [5] | Potency [6]

CC(=O)C1=C(C)N(Cc2ccccc2)C(=O)NC1c1ccco1 (stereo unspecified)
inactive: Potency [1] | Potency [2] | Potency [3] | Potency [4] | Potency [5] | Potency [6]

COC(=O)[C@@H]1CC[C@H](C)[C@@H](c2ccc(C)cc2)N1C(=O)c1ccc(C=NO[C@H](C)c2cn([C@@H]3COC[C@@H]3O)nn2)cc1
inactive: Potency [1] | Potency [2] | Potency [3] | Potency [4] | Potency [5] | Potency [6]

COC(=O)C1=C(C(=O)OC)[C@@H]2Nc3ccccc3[C@@]23C[C@@H](C(=O)OC)N(C(=O)Nc2ccc(C(F)(F)F)cc2)C3=N1
inactive: Potency [1] | Potency [2] | Potency [3] | Potency [4] | Potency [5] | Potency [6]

C[C@H]1[C@H](O)[C@@H](N=[N+]=[N-])CCO[C@H]1c1ccccc1
inactive: Potency [1] | Potency [2] | Potency [3] | Potency [4] | Potency [5] | Potency [6]

C=C1C2c3ccccc3C(CC2(C)O[Si](C)(C)C)N1C(=O)OC (stereo unspecified)
inactive: Potency [1] | Potency [2] | Potency [3] | Potency [4] | Potency [5] | Potency [6]

C=CCN1c2ccccc2[C@]23C[C@@H](C(=O)OC)N(C(=O)Nc4ccccc4F)C2=NC(C(=O)OC)=C(C(=O)OC)[C@H]13
inactive: Potency [1] | Potency [2] | Potency [3] | Potency [4] | Potency [5] | Potency [6]

COC[C@H]1O[C@@H]2O[C@@H]1[C@@H](C=Cc1ccccc1)C[C@H]2C
inactive: Potency [1] | Potency [2] | Potency [3] | Potency [4] | Potency [5] | Potency [6]

C=CCOC(=O)NC(c1ccc(F)c(F)c1)S(=O)(=O)c1ccc(Cl)cc1 (stereo unspecified)
inactive: Potency [1] | Potency [2] | Potency [3] | Potency [4] | Potency [5] | Potency [6]

C#C[C@@H]1C=C[C@H](Oc2ccc(OC)cc2)[C@H](CO)O1
inactive: Potency [1] | Potency [2] | Potency [3] | Potency [4] | Potency [5] | Potency [6]

CCN1C(=O)NC(c2ccccc2)C(C(=O)OC)=C1C (stereo unspecified)
inactive: Potency [1] | Potency [2] | Potency [3] | Potency [4] | Potency [5] | Potency [6]

COC1=CC2C(=O)C(C(c3ccccc3)C2C)C1(O)c1cccc(OC)c1 (stereo unspecified)
inactive: Potency [1] | Potency [2] | Potency [3] | Potency [4] | Potency [5] | Potency [6]

C[C@@H]1C=CCCO[C@]12C(=O)N(Cc1ccccc1C(F)(F)F)c1ccccc12
inactive: Potency [1] | Potency [2] | Potency [3] | Potency [4] | Potency [5] | Potency [6]

COc1ccc(O[C@H]2C=C[C@@H](c3ccccc3)O[C@H]2COC(=O)CCC(C)=NO[C@@H](C)c2cc(-c3c(C)cc(C)cc3C)no2)cc1
inactive: Potency [1] | Potency [2] | Potency [3] | Potency [4] | Potency [5] | Potency [6]

Cc1ccc([S+](=O)([O-])N(c2ccccc2)[S+](=O)([O-])C(F)(F)F)cc1
inactive: Potency [1] | Potency [2] | Potency [3] | Potency [4] | Potency [5] | Potency [6]

CC1(OC(=O)C2CCCC2)C(=O)C=C2C=C3CCCCN3C=C2C1=O (stereo unspecified)
inactive: activity, negative = inhibition [1] 1.6% [at 1.12 µM] | Potency [2] | Potency [3] | Potency [4] | Potency [5] | Potency [6]

C=CC[C@@H]1C=C[C@@H](OC(=O)OCC)[C@@H](COC(=O)OCC)O1
inactive: Potency [1] | Potency [2] | Potency [3] | Potency [4] | Potency [5] | Potency [6]

COC(=O)[C@@H]1C[C@@]23C(=NN=C(SC)C2Nc2ccccc23)N1C(C)=O (stereo partly specified)
inactive: Potency [1] | Potency [2] | Potency [3] | Potency [4] | Potency [5] | Potency [6]

C=CCOC(=O)N[C@H](c1ccco1)C(C(C)=O)C(C)=O
inactive: Potency [1] | Potency [2] | Potency [3] | Potency [4] | Potency [5] | Potency [6]

COCC=CC1=CC2=CC(=O)C(C)(OC(=O)c3cnc4ccccc4n3)C(=O)C2=CN1CCCCO (stereo unspecified)
inactive: Potency [1] | Potency [2] | Potency [3] | Potency [4] | Potency [5] | Potency [6]

C[C@H]1Cc2c(-c3ccccc3)nc3c(c2CO1)CN(C(=O)NCc1ccco1)CC3
inactive: activity, negative = inhibition [1] 0.465% [at 1.12 µM] | Potency [2] | Potency [3] | Potency [4] | Potency [5] | Potency [6]

COC(=O)CCCC1=CC2=CC(=O)C(C)(OC(=O)c3cccs3)C(=O)C2=CN1CCN1CCOCC1 (stereo unspecified)
inactive: Potency [1] | Potency [2] | Potency [3] | Potency [4] | Potency [5] | Potency [6]

C[C@@H]1C=CCCO[C@]12C(=O)Nc1ccc(O)cc12
inactive: Potency [1] | Potency [2] | Potency [3] | Potency [4] | Potency [5] | Potency [6]

COC(=O)N1C(c2ccccc2)=Cc2ccccc2C1C1(C(=O)OC)CCCC1=O (stereo unspecified)
inactive: Potency [1] | Potency [2] | Potency [3] | Potency [4] | Potency [5] | Potency [6]

CCN1C(=O)[C@@H]2[C@H]3[C@H](O)[C@H](O)CC(=NO[C@@H]4O[C@H](COC(C)=O)[C@@H](OC(C)=O)[C@H](OC(C)=O)[C@@H]4OC(C)=O)[C@@H]3CC[C@H]2C1=O
inactive: Potency [1] | Potency [2] | Potency [3] | Potency [4] | Potency [5] | Potency [6]

COC(=O)[C@@]1(C=C2c3ccc(F)cc3[C@@H](OC)[C@@H]2C)[C@@H]2OCCC[C@@H]21
inactive: Potency [1] | Potency [2] | Potency [3] | Potency [4] | Potency [5] | Potency [6]

COC(=O)CC=C[C@@H](C)[C@@H](C=NO[C@H](C)c1cn([C@H](CO)Cc2ccccc2)nn1)NS(=O)(=O)c1ccc(C)cc1
inactive: Potency [1] | Potency [2] | Potency [3] | Potency [4] | Potency [5] | Potency [6]

CC1(OC(=O)c2cnc3ccccc3n2)C(=O)C=C2C=C(C3CC3)OC=C2C1=O (stereo unspecified)
inactive: Potency [1] | Potency [2] | Potency [3] | Potency [4] | Potency [5] | Potency [6]

CN1c2ccccc2[C@@]2(O)C(=O)[C@@]1(C)[C@@H]1c3ccccc3C[C@H]12
inactive: Potency [1] | Potency [2] | Potency [3] | Potency [4] | Potency [5] | Potency [6]

COC(=O)CC=C[C@@H](C)[C@H](OC)c1cc(OC)ccc1Br
inactive: Potency [1] | Potency [2] | Potency [3] | Potency [4] | Potency [5] | Potency [6]

CC1=CC[C@@H](COc2ccccc2)O[C@@]2(C1)C(=O)Nc1cccc(Br)c12
inactive: Potency [1] | Potency [2] | Potency [3] | Potency [4] | Potency [5] | Potency [6]

COC(=O)CCCC1=CC2=C(c3ccccc3)C(=O)C(C)(OC(=O)C3CCCC3)C(=O)C2=CN1Cc1ccco1 (stereo unspecified)
inactive: Potency [1] | Potency [2] | Potency [3] | Potency [4] | Potency [5] | Potency [6]

CCN1C(=O)[C@@H]2[C@H]3[C@H](O)[C@H](O)CC(=NOCC[C@@H]4C=C[C@H](OC(C)=O)[C@@H](COC(C)=O)O4)[C@@H]3CC[C@H]2C1=O
inactive: Potency [1] | Potency [2] | Potency [3] | Potency [4] | Potency [5] | Potency [6]

C=CCO[C@@H]1C=C[C@@H](c2ccccc2)O[C@@H]1COC
inactive: Potency [1] | Potency [2] | Potency [3] | Potency [4] | Potency [5] | Potency [6]

COC(=O)N1C(C)=Cc2ccccc2C1CC(C)=O (stereo unspecified)
inactive: activity, negative = inhibition [1] -3.47% [at 1.12 µM] and -2.49% [at 1.12 µM] | Potency [2] | Potency [3] | Potency [4] | Potency [5] | Potency [6]

COC(=O)CCCC1=CC2=CC(=O)C(C)(OC(=O)c3cccs3)C(=O)C2=CN1CC(C)C (stereo unspecified)
inactive: Potency [1] | Potency [2] | Potency [3] | Potency [4] | Potency [5] | Potency [6]

c1ccc(-c2nc(-c3ccccc3)c(NC3CCCCC3)o2)cc1
inactive: Potency [1] | Potency [2] | Potency [3] | Potency [4] | Potency [5] | Potency [6]

OC[C@H]1O[C@H](c2ccccc2)C=C[C@H]1OCc1cccc(Br)c1
inactive: Potency [1] | Potency [2] | Potency [3] | Potency [4] | Potency [5] | Potency [6]

CCCCCCCc1cc2ccccc2c2c(C(C)=O)c(-c3ccccc3)c(C(=O)OC)n12
inactive: Potency [1] | Potency [2] | Potency [3] | Potency [4] | Potency [5] | Potency [6]

CCCCC1=CC2=C(c3ccco3)C(=O)C(C)(OC(=O)c3ccc(OC)cc3)C(=O)C2=CN1CCN1CCOCC1 (stereo unspecified)
inactive: Potency [1] | Potency [2] | Potency [3] | Potency [4] | Potency [5] | Potency [6]

COC(=O)C[C@H]1c2ccccc2[C@@H]2C(=C[C@@H](C)[C@H]3C(=O)N(O)C(=O)[C@H]32)N1C(=O)OC
inactive: Potency [1] | Potency [2] | Potency [3] | Potency [4] | Potency [5] | Potency [6]

COC1=C[C@H](C(=O)NCc2ccc(Br)cc2)C(C)C(c2ccccc2)CC1=O (stereo partly specified)
inactive: Potency [1] | Potency [2] | Potency [3] | Potency [4] | Potency [5] | Potency [6]

COC(=O)N[C@H](CC(C)=O)c1cccc(C(F)(F)F)c1
inactive: Potency [1] | Potency [2] | Potency [3] | Potency [4] | Potency [5] | Potency [6]

COC(=O)[C@H]1[C@H](C)[C@@]2(O)c3ccccc3N(C)[C@@]1(C)[C@H]2O
inactive: Potency [1] | Potency [2] | Potency [3] | Potency [4] | Potency [5] | Potency [6]

CCOC(=O)CNC(=O)O[C@H]1C(=O)c2ccc(OC)cc2O[C@@H]1c1ccc2c(c1)OCO2
inactive: Potency [1] | Potency [2] | Potency [3] | Potency [4] | Potency [5] | Potency [6]

CCN1C(=O)NC(c2cccc(C(F)(F)F)c2)C(C(=O)OC)=C1C (stereo unspecified)
inactive: Potency [1] | Potency [2] | Potency [3] | Potency [4] | Potency [5] | Potency [6]

C=CCC12OC3(OC)CC1[C@H](C)[C@@H](c1ccccc1)C2[C@@]3(C)O (stereo partly specified)
inactive: Potency [1] | Potency [2] | Potency [3] | Potency [4] | Potency [5] | Potency [6]

COC(=O)C1=C(C(=O)OC)[C@@H]2N(C)c3ccccc3[C@@]23C[C@@H](C(=O)OC)N(C(=O)c2cc(C)oc2C)C3=N1
inactive: Potency [1] | Potency [2] | Potency [3] | Potency [4] | Potency [5] | Potency [6]

C=CCOC(=O)N[C@H](C[N+](=O)[O-])c1ccccc1
inactive: Potency [1] | Potency [2] | Potency [3] | Potency [4] | Potency [5] | Potency [6]
